According to PubChem BioAssay (Tox21):
Results filed as inconclusive are left out. A number with no mark means an inactive call. Calls come from the whole dose curve; as a rule, active = well fitted inhibition curve with a large enough effect in the repeat runs; inconclusive = weak or mixed curves; inactive = no such curve, though single readings can be large or run the other way.

Target: Androgen receptor (Homo sapiens) (UniProt P10275)
Test: qHTS assay to identify small molecule antagonists of the androgen receptor (AR) signaling pathway using the MDA cell line in the presence of 0.5 nM R1881 (AID 1259243)
Details: MDA-kb2 MMTV-luciferase, R1881 0.5 nM, 16 h; series mostly up to 92.4 µM; activity, negative = inhibition: at the top concentration
How it was run: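 MDA-kb2 cells (MMTV-luciferase, responsive to AR and GR) at 3,000/well, rested 5 h at 37C, 0% CO2, then given compounds plus 0.5 nM R1881 (final) for 16 hr. Luciferase read with ONE-Glo after 30 min at room temperature.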
% is set by controls: 0 for no effect and ±100 for the full control effect.
Note: nearly all actives have a fitted effect of over 50% in size.

Androgen receptor (Homo sapiens), sequence (P10275 whole entry, looked up): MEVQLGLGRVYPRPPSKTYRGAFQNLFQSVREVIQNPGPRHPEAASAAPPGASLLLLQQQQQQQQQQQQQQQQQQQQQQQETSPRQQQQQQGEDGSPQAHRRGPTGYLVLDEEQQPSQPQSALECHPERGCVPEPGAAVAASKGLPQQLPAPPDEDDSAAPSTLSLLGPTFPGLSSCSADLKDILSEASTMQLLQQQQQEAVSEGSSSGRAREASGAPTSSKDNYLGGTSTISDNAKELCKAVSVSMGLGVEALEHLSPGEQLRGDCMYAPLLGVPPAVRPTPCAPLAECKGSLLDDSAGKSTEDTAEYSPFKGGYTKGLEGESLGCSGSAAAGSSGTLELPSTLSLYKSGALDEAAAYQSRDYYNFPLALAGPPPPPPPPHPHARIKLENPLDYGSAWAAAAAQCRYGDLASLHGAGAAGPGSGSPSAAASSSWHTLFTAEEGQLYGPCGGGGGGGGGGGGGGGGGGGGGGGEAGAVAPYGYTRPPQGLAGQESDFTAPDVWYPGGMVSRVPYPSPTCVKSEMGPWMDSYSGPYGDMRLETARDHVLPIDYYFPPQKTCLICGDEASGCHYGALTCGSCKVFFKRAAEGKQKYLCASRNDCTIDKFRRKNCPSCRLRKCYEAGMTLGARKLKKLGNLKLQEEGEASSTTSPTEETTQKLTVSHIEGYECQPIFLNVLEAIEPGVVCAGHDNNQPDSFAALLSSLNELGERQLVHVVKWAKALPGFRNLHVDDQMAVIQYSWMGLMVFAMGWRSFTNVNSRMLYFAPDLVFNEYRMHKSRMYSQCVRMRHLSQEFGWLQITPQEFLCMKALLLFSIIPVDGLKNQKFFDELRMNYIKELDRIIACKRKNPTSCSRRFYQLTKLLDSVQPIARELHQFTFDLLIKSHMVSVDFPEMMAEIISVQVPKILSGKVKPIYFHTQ

| Compound | activity, negative = inhibition |
| --- | --- |
| Cc1ccc(N)nc1 | 2.36% |
| Cc1cc(=O)oc2cc(O[C@@H]3SC[C@@H](O)[C@H](O)[C@H]3O)ccc12 | 5.58% [at 42.5 µM] |
| C=CCN1CCc2nc(N)sc2CC1 | 4.52% [at 42.5 µM] |
| CCCCCCCCC1CO1 (stereo not drawn) | -6.36% |
| COC(=O)c1ccc(NC(C)=O)cc1OC | 1.21% [at 42.5 µM] |
| C/C(=N\O)c1ccc(OCC(=O)N2CCCCC2)cc1 | 72.8% [at 42.5 µM] |
| CC(=O)/C=C/C=C1/C2CCC(C2)C1(C)C (stereo not drawn) | -13.1% [at 42.5 µM] |

Target: Estrogen receptor (Homo sapiens) (UniProt P03372)
Sequence (P03372 whole entry, looked up): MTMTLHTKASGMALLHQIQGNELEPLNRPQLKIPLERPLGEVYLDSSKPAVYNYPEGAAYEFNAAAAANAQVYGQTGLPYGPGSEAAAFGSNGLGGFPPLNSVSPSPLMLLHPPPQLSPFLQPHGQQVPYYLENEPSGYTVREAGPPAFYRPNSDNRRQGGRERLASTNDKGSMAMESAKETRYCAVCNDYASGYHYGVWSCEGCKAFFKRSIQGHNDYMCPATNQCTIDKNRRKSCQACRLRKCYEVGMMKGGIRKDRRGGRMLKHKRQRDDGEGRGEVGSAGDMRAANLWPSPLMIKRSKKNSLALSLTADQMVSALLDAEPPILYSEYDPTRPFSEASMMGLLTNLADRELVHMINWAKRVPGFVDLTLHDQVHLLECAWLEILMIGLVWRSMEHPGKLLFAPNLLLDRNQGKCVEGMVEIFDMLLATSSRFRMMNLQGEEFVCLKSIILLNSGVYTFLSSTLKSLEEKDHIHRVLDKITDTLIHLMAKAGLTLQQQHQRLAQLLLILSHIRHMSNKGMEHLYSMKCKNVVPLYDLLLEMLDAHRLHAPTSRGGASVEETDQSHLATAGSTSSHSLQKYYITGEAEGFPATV
Test: qHTS assay to identify small molecule antagonists of the estrogen receptor alpha (ER-alpha) signaling pathway using the BG1 cell line in the presence of 0.1 nM 17-beta-estradiol (AID 1259244)
Details: VM7Luc4E2 (BG1) ERE-luciferase, antagonist mode, 0.1 nM E2, 22 h; series mostly up to 92.4 µM; activity change, negative = inhibition: at the top concentration
How it was run: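 VM7Luc4E2 cells (endogenous full-length ER-alpha, 4×ERE-luciferase), kept 5 days in phenol red-free, charcoal-stripped FBS medium; 4,000 cells/well. Compounds added with 0.1 nM (final) 17beta-estradiol, 22 hr at 37C; luminescence read with ONE-Glo after 30 min.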

| Compound | activity change, negative = inhibition |
| --- | --- |
| N=C(N)S(=O)O | -4.24% |
| CC[C@@]1(c2ccccc2)NC(=O)N(C)C1=O | -0.663% [at 42.5 µM] |
| CC(=O)Oc1ccc(C(C)=O)cc1 | -7.72% |
| Cc1ccc(N)nc1 | 6.17% |
| CCCCCCC(O)CO (stereo not drawn) | 2.49% |
| CC(=O)OC/C=C(/C)CCC=C(C)C | -0.195% |
| CC(C)(C)OC(=O)c1ccccc1C(=O)O | 5.73% |
| CC1=C(O)C(=O)CO1 | -0.0438% |
| O=C(O)Cc1ccccc1Oc1ccc(Cl)cc1Cl | 7.52% [at 42.5 µM] |
| Cc1cc(=O)oc2cc(O[C@@H]3SC[C@@H](O)[C@H](O)[C@H]3O)ccc12 | 4.15% [at 42.5 µM] |
| CO/N=C(\C(=O)O)c1csc(NC(=O)CCl)n1 | 6.33% [at 42.5 µM] |
| Cc1nc2ccc(Cl)cc2[nH]1 | 1.03% |
| CC(C)c1cc(C(C)C)cc(C(C)C)c1 | -0.623% |
| COC(=O)c1ccc(NC(C)=O)cc1OC | -1.67% [at 42.5 µM] |
| O=S(=O)(O)c1ccc(Cl)cc1 | -0.534% |
| C=COCCCCO | -12.4% |
| C/C(=N\O)c1ccc(OCC(=O)N2CCCCC2)cc1 | 53.6% [at 42.5 µM] |
| Cc1cccc(N)n1 | 4.58% |
| CCCCCCCCCCCC(C)=O | 7.09% |
| CN(C)CCc1c[nH]c2ccc(C[C@H]3COC(=O)N3)cc12 | -0.403% [at 42.5 µM] |
| CC(=O)/C=C/C=C1/C2CCC(C2)C1(C)C (stereo not drawn) | 5.26% [at 42.5 µM] |
